Shiga inhibitor: blocks Shiga toxin action in Vero cells; 290,000 compounds, 9.2% hits; Vero cells, Shiga toxin protein synthesis inhibition reporter; inhibition, % at 38.7 µM; in the data active means inhibition mostly above about 28%, no sharp cut-off; inactive means mostly below about 43%; further: 0% is about no effect
Pf growth 96h: inhibits malaria parasite growth, 96 h; P. falciparum luciferase reporter growth, 96 h; Potency, µM (top dose mostly 28.7 µM), for inactives: at the top dose activity change, negative = inhibition, actives largely listed as inhibitors; 320,000 compounds, 6.9% hits; active means well fitted inhibition curve with a large enough effect; inconclusive means small, poorly fitted or top-dose-only effect, or another doubt; inactive means no such curve, though single readings can be large or run the other way; further: potency means the concentration at half of the fitted maximal effect; on the % scale 0 is the no-effect control and ±100 the full control effect
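P. falciparum expressing integrated firefly luciferase grown in erythrocytes (2% hematocrit, 0.05% parasitemia final) with compounds for 96 hours at 37 C, 5% CO2. Growth inhibition read as loss of luminescence after adding luciferase detection reagent.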
CHX counter: counter-screen hit for Shiga toxin inhibitors, cycloheximide | cell reporter, cycloheximide protein synthesis inhibition counterscreen | 300,000 compounds, 12% hits | AID 2314 | max response, %; in the data active means max response mostly above about 13%, no sharp cut-off; inactive means mostly below about 14%; further: read at 38.3 µM for the half of the compounds with a filed dose; 0% is about no effect
SARS PLP yeast: inhibitors of SARS-CoV papain-like protease in yeast | S. cerevisiae expressing SARS-CoV PLpro, growth rescue | 330,000 compounds, 0.19% hits | Potency, µM (series often up to 32.9 µM), for the others: top-dose activity, positive = growth rescue, actives largely listed as activators; further: potency means the concentration at half of the fitted maximal effect; 0% is about no effect; nearly all actives have a fitted effect of over 55% in size
NS1 function inh: inhibitors of influenza NS1 protein function; 270,000 compounds, 0.4% hits; Potency, µM (top dose mostly 46.1 µM), inactives show at the highest dose activity, positive = more growth; further: potency means the concentration at half of the fitted maximal effect; actives are rising curves; nearly all actives have a fitted effect of over 50% in size
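Compounds were scored for reversing the slow growth caused by influenza A NS1 in S. cerevisiae, measured by optical density at 600 nm. Assay medium contained 2% galactose at pH 6.0; NS1-free yeast of the same strain were the positive control.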
Pf growth 48h: P. falciparum growth inhibition at 48 hours (one generation) | P. falciparum luciferase growth in erythrocytes, 48 h | Potency, µM (titrated, usually from 28.7 µM), for the others: top-dose activity change, negative = inhibition, usual class: inhibitors | 310,000 compounds, 5.9% hits | AID 504832; active means well fitted inhibition curve with a large enough effect; inconclusive means small, poorly fitted or top-dose-only effect, or another doubt; inactive means no such curve, though single readings can be large or run the other way; further: potency means the concentration at half of the fitted maximal effect; on the % scale 0 is the no-effect control and ±100 the full control effect
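Here the parasites carry a stable luciferase gene and grow inside erythrocytes in Albumax-based RPMI medium with compound for one erythrocytic cycle. Activity is scored as loss of luminescent signal.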
Numbers without * were called inactive; ? = inconclusive; · = not tested or not shown; [ ] = another dose, or the depositor's remark. A selection: hits, their analogues and other compounds. The true share with any hit is near 21%. Unless noted, the call rests on the fitted dose curve.

SMILES	Shiga inhibitor	Pf growth 96h	CHX counter	SARS PLP yeast	NS1 function inh	Pf growth 48h
COc1cc(/C=C2\SC(=O)N(CCNC(=O)c3sc4cc(F)ccc4c3Cl)C2=O)cc(OC)c1OC	12	?	0	0%	5%	?
CCOC(=O)CNC(=S)N(Cc1ccco1)Cc1ccccc1Cl	-12	2.6µM*	-2	0%	1%	-14%
CC(Sc1ccccc1)C(=O)N1CCN(S(=O)(=O)c2ccccc2F)CC1 (stereo unspecified)	-4	-15%	6	-2%	5%	1%
CCNC(=O)C/C(C)=N/NC(=O)C12CC3CC(CC(C3)C1)C2	41	?	20*	2%	5%	?
Cc1ccc(Nc2nc(N)nc(CSC(=S)N3CCOCC3)n2)cc1	96*	222%	46*	5%	-87%	99%
CCC(Oc1ccccc1)C(=O)O/N=C(\N)c1ccc(OC)c(OC)c1 (stereo unspecified)	-3	?	0	-21%	11%	4%
CCCn1cc(NC(=O)c2cc(-c3ccccc3)on2)cn1	68*	73%	35*	-16%	-152%	·
CC1CCN(S(=O)(=O)c2cc3c4c(c2)C(C)C(=O)N4CCC3)CC1 (stereo unspecified)	-2	?	7	9%	16%	-19%
COc1ccc(OC)c(NC(=O)C(=O)N/N=C(\C)CC(=O)Nc2ccc(Cl)cn2)c1	-5	-4%	-3	-1%	9%	9%
COc1ccc(CCc2nc(-c3ccc(-n4cccc4)cc3)no2)cc1	-8	56%	-3	0%	6%	·
CC(=O)Nc1ccc(NC(=O)c2ccc(-n3c(C)ccc3C)cc2)cc1	26	?	13	4%	24%	-14%
CC(=O)C[C@H](O)CC(=O)[C@@H]1OC(=O)CCCCCc2ccccc21	·	·	·	1%	·	·
O=C(COC(=O)c1ccc(OC(F)(F)F)cc1)NCCN1C(=O)CSC1=O	·	-6%	·	0%	·	-15%
O=C(Nc1cc(N2CCCCC2)ncn1)c1ccccc1	54*	5%	29*	-2%	-11%	23%
CCOc1ccc(NC(=S)N2CCCN(Cc3cc(C)ccc3C)C2)cc1	-15	-3%	7	2%	·	?
COc1cc(C(=O)Nc2cccc(NC(=O)c3ccccc3)c2)cc(OC)c1OC	25	?	1	-4%	1%	?
O=C(Nc1cc2c(cc1Cl)OCCCO2)c1ccco1	105*	232%	80*	8%	-2%	228%
O=C(c1ccc(S(=O)(=O)N2CCCCC2)cc1)N1CCN(CCN2C(=O)c3cccc4cccc(c34)C2=O)CC1	-8	3.3µM*	-5	2%	·	?
Cc1cc(C(=O)OCC(=O)NCCC(C)C)c2ccccc2n1	55	12%	-5	-9%	-13%	?
COc1ccc(OC)c(/C=N/NC(=O)CNC(=O)c2ccc(S(=O)(=O)N3CCCC3)cc2)c1	-8	4.1µM*	-2	0%	·	27%
CCOC(=O)c1[nH]c(C)c(CN(C(C)=O)c2ccc(OCC)cc2)c1C	-15	34%	-1	0%	3%	?
Cc1ccc(-n2cc(CN3CCN(Cc4nccn4C)CC3)c(-c3ccc(F)cc3)n2)cc1	57	?	15*	-1%	3%	6.6µM*
CCc1c(C)[nH]c(C(=O)OCc2ccccc2)c1C	81*	18%	28*	-2%	-2%	37%
Cc1nc(C(=O)NNC(=O)c2ccc(C(F)(F)F)cc2)cs1	25	?	17	1%	1%	?
COc1cc(C(=O)Oc2cccnc2)cc(OC)c1OC	-13	-15%	7	-6%	-14%	-11%
CN(C)c1cccc(C(=O)OC(C(=O)Nc2ccc(Cl)cc2C(F)(F)F)c2ccccc2)c1 (stereo unspecified)	-9	12µM*	0	-29%	?	?
CC(=O)c1cccc(N(C(=O)c2ccco2)C(C(=O)NC2CCCC2)c2ccc(N3CCOCC3)cc2)c1 (stereo unspecified)	1	17%	-1	0%	-4%	?
CCCCCC(=O)Nc1nc(C)c(-c2csc(Nc3ccccc3OCC)n2)s1	-2	?	-2	-3%	8%	?
CCOC(=O)C1CCN(c2nc3c(C)cccn3c(=O)c2/C=C(\C#N)S(=O)(=O)c2ccccc2)CC1	-10	?	-5	0%	21%	9.3µM*
